Compound activity from PubChem BioAssay.
The list is not random: actives were taken first. Their share in the collection is about 11%.
G9a inh = G9a (human) methyltransferase inhibition; Potency, µM (series often up to 102 µM), for inactives: top-dose activity, negative = inhibition, actives largely listed as inhibitors; AID 504332; Q96KQ7; actives 8.8% (n = 350,000); G9a H3K9 monomethylation, AlphaScreen, 2 h; further: on the % scale 0 is the no-effect control and ±100 the full control effect; nearly all actives have a fitted effect of over 75% in size
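Compounds were preincubated with 20 nM G9a for 15 min, after which biotinylated H3K9 peptide (500 nM) and SAM (20 uM) started a 2 h room-temperature reaction. Monomethylated product was quantified by antibody-based AlphaScreen chemiluminescence.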
JMJD2A Tudor = inhibitors of human JMJD2A Tudor domain; AlphaScreen JMJD2A-Tudor / H3K4me3 peptide binding; Potency, µM (doses to about 114 µM), inactives show at the top dose activity change, negative = inhibition, usual class: inhibitors; actives 4.4% (n = 390,000); AID 504339; further: on the % scale 0 is the no-effect control and ±100 the full control effect; nearly all actives have a fitted effect of over 50% in size
BAZ2B inh = BAZ2B (human) inhibition; Q9UIF8; AlphaScreen BAZ2B-H3K14Ac peptide displacement; Potency, µM (series often up to 114 µM), without a hit: top-dose activity change, negative = inhibition, actives largely listed as inhibitors; actives 4.4% (n = 360,000); AID 504333; further: on the % scale 0 is the no-effect control and ±100 the full control effect; nearly all actives have a fitted effect of over 60% in size
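BAZ2B (50 nM) with biotin-H3(5-23)K14Ac peptide (50 nM) in PBS pH 7.4, 0.01% Tween-20, preformed 30 min, then compound 30 min at room temperature; top concentration 110uM. AlphaScreen streptavidin donor/nickel chelate acceptor beads (10 ug/mL final), 20 min dark, signal read.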
HP1b binding inh = blocks HP1-beta chromodomain binding to methylated histone tails | Potency, µM (titrated, usually from 114 µM), without a hit: at the highest dose activity change, negative = inhibition, usual class: inhibitors | actives 0.56% (n = 390,000) | AlphaScreen HP1-beta / biotin-H3K9me3 peptide binding | P83916; further: nearly all actives have a fitted effect of over 70% in size
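AlphaScreen: HP1-beta (50 nM) preformed 30 min with biotin-H3(1-18)K9me3 peptide (50 nM) in PBS pH 7.4, 0.01% Tween-20. Compound added for 30 min at RT, then streptavidin donor/nickel chelate acceptor beads (10 ug/mL) for 30 min.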
VDR inhibitor = inhibitors of human vitamin D receptor | P11473 | VDR-SRC2-3 peptide fluorescence polarization, 2 h | Potency, µM, inactives show max response, negative = inhibition, most hits filed as inhibitors | actives 0.93% (n = 400,000); further: on the % scale 0 is the no-effect control and ±100 the full control effect
Target sequence (P11473 whole entry, looked up): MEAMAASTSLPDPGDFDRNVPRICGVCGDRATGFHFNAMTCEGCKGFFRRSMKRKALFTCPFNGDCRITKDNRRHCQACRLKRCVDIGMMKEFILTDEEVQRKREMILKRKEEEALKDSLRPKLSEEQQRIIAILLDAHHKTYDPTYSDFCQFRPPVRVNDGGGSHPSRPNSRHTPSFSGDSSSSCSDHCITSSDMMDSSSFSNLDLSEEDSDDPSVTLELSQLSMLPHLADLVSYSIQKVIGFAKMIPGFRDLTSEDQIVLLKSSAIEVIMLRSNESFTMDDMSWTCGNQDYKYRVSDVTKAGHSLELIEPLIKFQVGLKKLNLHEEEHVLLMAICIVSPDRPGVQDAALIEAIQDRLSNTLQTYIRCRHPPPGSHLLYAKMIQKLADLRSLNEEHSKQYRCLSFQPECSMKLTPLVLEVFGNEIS
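Compounds are added to VDR with labelled SRC2-3 coactivator peptide and held 2 h at room temperature. Inhibition of the VDR–peptide interaction is then read as a change in fluorescence polarization.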
PLK1 PBD block = blocks phosphopeptide binding to human PLK1 polo-box domain | actives 2.8% (n = 360,000) | P53350 | AID 720504 | Plk1 PBD binding of FITC phosphopeptide, fluorescence polarization | Potency, µM, for the others: max response, negative = inhibition, most hits filed as inhibitors; further: series mostly up to about 57 µM; on the % scale 0 is the no-effect control and ±100 the full control effect; nearly all actives have a fitted effect of over 65% in size
* hit, by the source's call; ? = inconclusive; / = no result shown; [ ] = another dose, or the depositor's remark. The call rests on the fitted dose curve; in most records, active means well fitted curve in the direction sought with a large enough effect; inconclusive means small, poorly fitted or top-dose-only effect, or another doubt; inactive means no such curve, though single readings can be large; an effect the other way counts as inactive or inconclusive. Potency means the concentration at half of the fitted maximal effect.

SMILES	G9a inh	JMJD2A Tudor	BAZ2B inh	HP1b binding inh	VDR inhibitor	PLK1 PBD block
COc1ccc(-c2cnc(-c3cccnc3)o2)cc1	/	/	/	/	-1%	/
C/C=C(\C)CN1CCN(c2ccccc2)CC1	50µM*	-16%	?	8%	-6%	4%
O=C(OCC#CCSc1nnc(-c2ccc(F)cc2)o1)c1ccc(F)cc1	/	57%	/	/	/	/
Nc1c(-c2ccccc2)cnn1-c1ccc(C(=O)O)cc1	?	-28%	-8%	37%	-5%	-20%
CC(C)c1ccc(OCCCN2CCCC2)cc1	-10%	56µM*	56µM*	-26%	26%	2%
N#Cc1cccc(-c2ccc3ncnc(N4CCNCC4)c3c2)c1	11%[0.501 µM]	/	/	/	-14%	/
COC(=O)c1ccccc1NC(=S)NC(=O)c1cccc2ccccc12	6%	-16%[11.4 µM]	?	-20%	?	6.7µM*
Cc1cc(C(=O)CSc2nnc(CCC(N)=O)n2C)c(C)n1C1CC1	50µM*	-19%	-7%	9%	-9%	-8%
CC(C)(C)OC(=O)NCc1nnc(-c2cc3ccccc3[nH]2)o1	/	-12%	/	/	/	/
O=C(OCC(=O)N1CCCC1)c1cc(Cl)ccc1Cl	25%	-9%	10%	4%	-8%	-5%
CCCc1cc(=O)[nH]c(SCC(=O)NC(=O)NC2CCCC2)n1	20%[12.7 µM]	-10%	3%	35%	-5%	2%
O=C(OCc1c(-c2ccccc2)ncc2ccccc12)c1cccc(Br)c1	-2%[0.501 µM]	10%	2%	56%	-7%	-3%
COc1cccc(/C=N/n2c(-c3n[nH]c4c3CCC4)n[nH]c2=S)c1O	1.4µM*	7.9µM*	-2%	?	-5%	?
O=C(COC(=O)c1cc([N+](=O)[O-])ccc1N1CCOCC1)Nc1ccc(Cl)cc1	?	?	-37%	-16%	-2%	0%
COCCNC(=O)C1(C)CCCN(Cc2cc(-c3ccccc3)nn2C)C1 (configuration not stated)	/	/	/	/	/	-14%
CN1CCN(c2ccc(NC(=O)c3ccc4ccccc4c3)cc2)CC1	8%	-22%	?	9%[57 µM]	14%	-12%
COc1ccccc1/C=c1\sc2nc(-c3ccccc3OC)nn2c1=O	/	-13%	-26%	17%	-12%	-10%
CCOC(=O)C1CCCN(C(=O)CCNS(=O)(=O)c2cc(Br)cnc2N)C1 (configuration not stated)	5%	-11%	-15%	30%	1%	-10%
Brc1ccccc1CN1CCN(Cc2c[nH]c3ccccc23)CC1	/	0.79µM*	/	40µM*	-6%	-2%
CN(C)c1ccc(-n2cccc2)cc1	40µM*	20µM*	22µM*	22µM*	3%	-9%
COc1ccc(-c2cn3c(C)c(C(=O)N4CCc5ccccc5C4)sc3n2)cc1	35µM*	?	?	-6%	-8%	-9%
Cc1cc(C)c2ccc(NN)nc2c1O	32µM*	-16%	7%	42%	-9%	-4%
Cc1ccc(C(=O)c2cc([N+](=O)[O-])ccc2N2CCCCC2)cc1	24%[59 µM]	?	-11%	12%	-16%	-6%
COC(=O)C1=C(C)OC(N)=C(C#N)C1c1cc2cccc(C)c2nc1Cl (configuration not stated)	22µM*	/	79µM*	/	/	/
COc1ccc(CCNC(=O)c2nnn(CC(=O)Nc3cccc(F)c3)c2N)cc1OC	45µM*	?	50µM*	3%	12%	16%
COc1ccc(NS(=O)(=O)c2ccc(C)c(C(=O)NC3CCN(Cc4ccccc4)CC3)c2)cc1	-18%	-22%	-20%	-1%	-5%	-12%
